Compound activity deposited in PubChem BioAssay by several laboratories.
MITF TRPM1 inh: reduces MITF-dependent TRPM1 promoter luciferase signal; SK-MEL-5 TRPM1 promoter luciferase, 24 h; inhibition, % at 12.5 µM; hit rate 0.83% among 330,000; AID 488899;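 active = mean inhibition across replicates of 60% or more, whatever share of single replicates reaches that level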
EBV LMP1 NFkB: inhibitors of Epstein-Barr LMP1-induced NF-kappaB reporter. LMP1-induced NF-kappaB luciferase reporter cells, luminescence. inhibition, % at 12.5 µM. hit rate 0.69% among 350,000; in the data active = inhibition above about 41%;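 also: 0% = neutral control wells and 100% = reference inhibitor control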
Shn3 inh set2: Schnurri-3 reporter inhibition in Clone20 osteoblasts; Clone20 osteoblast Shn3 3'UTR firefly luciferase, 24 h; inhibition, % at 12.5 µM; hit rate 0.52% among 360,000;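 active = mean inhibition of at least 75% with every replicate also reaching 75%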;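 also: 0% = median of neutral control wells and 100% = pilot-screen positive control compound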
TROY signal inh: TROY signaling inhibition. Q293 LMP1-TROYcd NF-kB luciferase reporter, 4 h. inhibition, % at 10 µM. hit rate 0.98% among 360,000. AID 1347056;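 active = compounds whose plate-normalised and pattern-corrected inhibition of the luciferase reporter signal at the single screening dose is 50% or more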
Peg3 promoter: inhibitors of Peg3 promoter; HeLa PEG-Prom luciferase reporter, luminescence, overnight; inhibition, % at 20 µM; hit rate 1.7% among 360,000; AID 588405;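 active = inhibition of at least 50% at 20 µM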
TWEAK Fn14 block: TWEAK-Fn14 signaling inhibition | TWEAK-stimulated Fn14 reporter cells, luciferase luminescence, 8 h | inhibition, % at 10 µM | hit rate 2% among 360,000 | AID 1159606; in the data active = inhibition above about 50%
* = called active by the depositor; ! = not active in a repeat. This is a sample that favours compounds with a hit; in the whole collection about 4.1% have one here.

Screening Cc1nc(N)sc1C(=O)N1N=N1 returned MITF TRPM1 inh -6, EBV LMP1 NFkB -8, Shn3 inh set2 12, TROY signal inh -6, Peg3 promoter -9 and TWEAK Fn14 block 0.
`COc1ccc(-n2c(-c3cc(-c4ccccc4)sc3N)n[nH]c2=S)cc1` gave MITF TRPM1 inh -15, EBV LMP1 NFkB -10, Shn3 inh set2 -19, TROY signal inh -18, Peg3 promoter 87* and TWEAK Fn14 block -25.
`CC1(C)CC(=O)C2=C(C1)NC(Nc1nc3ccccc3o1)=NC2c1ccccn1` (stereo unspecified) gave MITF TRPM1 inh 7, EBV LMP1 NFkB -10, Shn3 inh set2 8, TROY signal inh -32, Peg3 promoter -3 and TWEAK Fn14 block 2.
O=C(Nc1ccc(-c2nc3ccccc3o2)cc1)c1ccc(N2C(=O)C3C4C=CC(C4)C3C2=O)cc1 (stereo unspecified) was read as MITF TRPM1 inh 12, EBV LMP1 NFkB -3, Shn3 inh set2 20, TROY signal inh 57*, Peg3 promoter -20 and TWEAK Fn14 block 21.
For O=C(CN1C(=O)NC2(CCCC2)C1=O)NNC(=O)c1ccc(Br)cc1 the results were MITF TRPM1 inh -2, EBV LMP1 NFkB -4, Shn3 inh set2 6, TROY signal inh 17, Peg3 promoter -46 and TWEAK Fn14 block 12.
`CCOC(=O)c1cccc(NC2c3ccccc3C(=O)N2Cc2ccco2)c1` (stereo unspecified) gave MITF TRPM1 inh 14, EBV LMP1 NFkB 11, Shn3 inh set2 90*, TROY signal inh 11, Peg3 promoter 8 and TWEAK Fn14 block 19.
Screening CCOc1ccc(S(=O)(=O)N(CC)CC)cc1NS(=O)(=O)c1ccc(F)c(F)c1F returned MITF TRPM1 inh 9, EBV LMP1 NFkB -3, Shn3 inh set2 3, TROY signal inh -15, Peg3 promoter 1 and TWEAK Fn14 block 12.
CCOC(=O)c1c(-c2ccccc2)oc2ccc(O)c(CN3CCN(C)CC3)c12 was read as MITF TRPM1 inh 19, EBV LMP1 NFkB 22, Shn3 inh set2 1, TROY signal inh 22, Peg3 promoter 54* and TWEAK Fn14 block 8.
O=C(N/N=C/c1ccccn1)c1sc2ccccc2c1Cl was read as MITF TRPM1 inh 19, EBV LMP1 NFkB 1, Shn3 inh set2 12, TROY signal inh 35, Peg3 promoter -51 and TWEAK Fn14 block 86*.
Screening COc1cc(N2C(=O)C=CC2=O)ccc1N1C(=O)C=CC1=O returned MITF TRPM1 inh 74*, EBV LMP1 NFkB 49*, Shn3 inh set2 98*, TROY signal inh 11, Peg3 promoter 111* and TWEAK Fn14 block -14.
For Clc1cccc(CNCCCSc2ncccn2)c1 the results were MITF TRPM1 inh -10, EBV LMP1 NFkB -1, Shn3 inh set2 -1, TROY signal inh -2, Peg3 promoter -5 and TWEAK Fn14 block -23.
Screening CC1N(C)c2cc(NC(=O)c3cccs3)c(P(=O)(Nc3ccc([N+](=O)[O-])cc3)N3CCOCC3)cc2C1(C)C (stereo unspecified) returned MITF TRPM1 inh 9, EBV LMP1 NFkB -16, Shn3 inh set2 10, TROY signal inh 1, Peg3 promoter 20 and TWEAK Fn14 block 20.
For O=C1/C(=C/c2ccccc2[N+](=O)[O-])COc2ccccc21 the results were MITF TRPM1 inh 85*, EBV LMP1 NFkB inconclusive, Shn3 inh set2 31, TROY signal inh 33, Peg3 promoter 106* and TWEAK Fn14 block 94*.
Screening CSCCC(NC(=O)c1ccccc1Cl)C(=O)Nc1ccc(C)c(S(=O)(=O)N2CCOCC2)c1 (stereo unspecified) returned MITF TRPM1 inh -2, EBV LMP1 NFkB -7, Shn3 inh set2 3, TROY signal inh -27, Peg3 promoter -6 and TWEAK Fn14 block -14.
Screening CN(Cc1ccccc1)C(=O)c1ccc(Nc2nc(C(N)COCc3ccccc3)cs2)nc1 (stereo unspecified) returned Shn3 inh set2 9, TROY signal inh 18, Peg3 promoter 24 and TWEAK Fn14 block -10.
O=C(NCC(=O)N1CCC2(CC1)NCCc1[nH]cnc12)c1ccccc1F was read as MITF TRPM1 inh -5, EBV LMP1 NFkB -2, Shn3 inh set2 -4, TROY signal inh -20, Peg3 promoter -22 and TWEAK Fn14 block 1.
Screening CCOc1ccccc1N(CC(=O)NC1CCCCC1)S(=O)(=O)c1ccccc1 returned MITF TRPM1 inh -3, EBV LMP1 NFkB 2, Shn3 inh set2 11, TROY signal inh -28, Peg3 promoter 21 and TWEAK Fn14 block -50.
For Oc1cc(-c2cccnc2)cc2cccnc12 the results were MITF TRPM1 inh 51, EBV LMP1 NFkB -4, Shn3 inh set2 89*, TROY signal inh -37, Peg3 promoter -1 and TWEAK Fn14 block 5.
Cc1onc(-c2c(Cl)cccc2Cl)c1C(=O)N[C@@H]1C(=O)N2[C@@H]1SC(C)(C)[C@@H]2C(=O)O was read as MITF TRPM1 inh 17, EBV LMP1 NFkB 75*!, Shn3 inh set2 91*!, TROY signal inh 4, Peg3 promoter -5 and TWEAK Fn14 block -14.
`CNc1ccc(/C=C2\COc3ccccc3C2=O)cc1[N+](=O)[O-]` gave MITF TRPM1 inh -26, EBV LMP1 NFkB -14, Shn3 inh set2 -26, TROY signal inh -67, Peg3 promoter -154 and TWEAK Fn14 block 6.
Screening C=CCOC(=O)Nc1c(C(=O)OC)[nH]c2ccc(Cl)cc12 returned MITF TRPM1 inh 1, EBV LMP1 NFkB 4, Shn3 inh set2 -5, TROY signal inh 4, Peg3 promoter -5 and TWEAK Fn14 block -2.
Screening CCN(CC)CCCNc1ccc(-c2nnc(-c3ccc(OCC(C)C)cc3)o2)cn1 returned MITF TRPM1 inh 77*, EBV LMP1 NFkB 0, Shn3 inh set2 25, TROY signal inh -21, Peg3 promoter 113* and TWEAK Fn14 block -71.
For N#Cc1ccc(OCC(=O)NCCc2ccccn2)cc1 the results were MITF TRPM1 inh 19, EBV LMP1 NFkB -6, Shn3 inh set2 -1, TROY signal inh 8, Peg3 promoter 5 and TWEAK Fn14 block 2.
For C#CCOCCOCCOCCNc1nc(N2CCN(C(=O)CCCCCCCCCCNC(=O)Cn3cc(CCCCCN)nn3)CC2)nc(N2CCN(C(=O)CCCCCCCCCCNC(=O)[C@H]([C@@H](C)CC)n3cc(CCCCN=C(N)N)nn3)CC2)n1 the results were MITF TRPM1 inh 75*, EBV LMP1 NFkB -7, Shn3 inh set2 27, TROY signal inh 3, Peg3 promoter 25 and TWEAK Fn14 block 10.
Screening N#C/C(=C\c1ccc(O)c(O)c1)C(=O)N1CCCC1 returned MITF TRPM1 inh 9, EBV LMP1 NFkB -7, Shn3 inh set2 -18, TROY signal inh -5, Peg3 promoter 5 and TWEAK Fn14 block -35.
Screening O=C(Nc1cccc(C(=O)N2CCCC2)c1)C1CC1 returned MITF TRPM1 inh 1, EBV LMP1 NFkB -8, Shn3 inh set2 -1, TROY signal inh -13, Peg3 promoter 4 and TWEAK Fn14 block 8.
NC(c1csc(NC(=O)Nc2ccccc2Cl)n1)C1CCCCC1 (stereo unspecified) was read as Shn3 inh set2 29, TROY signal inh -12, Peg3 promoter 95* and TWEAK Fn14 block -21.
CCCN1C(=O)/C(=C/c2nc3ccccc3c(=O)[nH]2)c2ccccc21 was read as MITF TRPM1 inh -8, EBV LMP1 NFkB 7, Shn3 inh set2 -13, TROY signal inh -3, Peg3 promoter 47 and TWEAK Fn14 block 33.
